Laboratory results published in PubChem BioAssay (Tox21).
Records with an inconclusive call do not appear. Where a call stands in place of a potency, no number is given. Calls of active or inactive are those of the source. Calls follow the shape of the dose curve; as a rule, active = well fitted cell-killing curve with a large enough effect in the repeat runs; inconclusive = weak or mixed curves, or effect the other way; inactive = flat fitted curve, though single readings scatter.

Test: qHTS assay to identify small molecule that activate the aryl hydrocarbon receptor (AhR) signaling pathway - cell viability counter screen (AID 743086); also: nearly all actives have a fitted effect of over 45% in size
Settings: HepG2-AhR-luc viability, CellTiter-Fluor, 24 h; series mostly up to 70.3 µM
How it was run: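 Cytotoxicity counter screen: CellTiter-Fluor signal (30 min, 37 C) in 4000 HepG2 cells/well carrying the DRE-luciferase reporter, following 24 h compound exposure at 37 C.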
Potency is read from the fitted curve at half-maximal effect.

Structure (SMILES)	Potency
COc1cc(/C=C/C(=O)O[C@H]2CC[C@]34C[C@]35CC[C@]3(C)[C@@H]([C@H](C)CCC=C(C)C)CC[C@@]3(C)[C@@H]5CC[C@H]4C2(C)C)ccc1O	inactive
CCCCCCCCCCCCCCCC(=O)OC[C@H](O)[C@H]1OC(=O)C(O)=C1O	inactive
Cc1c(C)c2c(c(C)c1O)CCC(C)(COc1ccc(CC3SC(=O)NC3=O)cc1)O2 (stereo not given)	inactive
COC(=O)C1=C(C)NC(C)=C(C(=O)OCC(C)C)C1c1ccccc1[N+](=O)[O-] (stereo not given)	inactive
O=[N+]([O-])c1ccccc1Nc1ccccc1	inactive
CN(C)c1ccc(SC#N)cc1	inactive
CCCC1O[C@@H]2C[C@H]3[C@@H]4CCC5=CC(=O)C=C[C@]5(C)[C@H]4[C@@H](O)C[C@]3(C)[C@]2(C(=O)CO)O1 (stereo not given in full)	inactive
CCc1cc(Cc2cc(CC)c(N)c(CC)c2)cc(CC)c1N	inactive
CCCCCCCCCCC=O	inactive
C1CCCC1	inactive
CC(C)CCCCCCCCCCCCCCC(=O)O	inactive
Oc1ccc(Cl)cc1Sc1cc(Cl)ccc1O	inactive
NC(=NCCCCCCN=C(N)/N=C(\N)Nc1ccc(Cl)cc1)/N=C(\N)Nc1ccc(Cl)cc1	inactive
CC1=NC(C)OC1C (stereo not given)	inactive
C=C(C)C(=O)OCC[N+](C)(C)C	inactive
CCCCCOC(=O)CCCC	inactive
CCOC(=O)c1nc(C(Cl)(Cl)Cl)n(-c2ccc(Cl)cc2Cl)n1	61.1 µM (active)
CCC(C)(C)C1CCCCC1OC(C)=O (stereo not given)	inactive
Clc1ccc2nsnc2c1NC1=NCCN1	inactive
C[C@@H]1C[C@H]2[C@@H]3CCC4=CC(=O)C=C[C@]4(C)[C@@]3(Cl)[C@@H](O)C[C@]2(C)[C@@]1(OC(=O)c1ccco1)C(=O)CCl	inactive
